# Test results taken from doi:10.1101/2025.02.07.636106.
# Experiments:
# [1] = molecular target: AP-1 complex subunit sigma-1A (UniProt P61966); assay: cross-linking mass spectrometry
# [2] = molecular target: AP-1 complex subunit mu-1 (UniProt Q9BXS5); assay: co-fractionation; cross-linking mass spectrometry
# [3] = molecular target: Elongation factor 1-alpha 1 (UniProt P68104); assay: cross-linking mass spectrometry
# Histone deacetylase 2 = Histone deacetylase 2 (UniProt Q92769); assay: cross-link between two proteins; cross-linking mass spectrometry
# Peregrin = Peregrin (UniProt P55201); assay: as above
# Abl interactor 1 = Abl interactor 1 (UniProt Q8IZP0); assay: co-fractionation; cross-linking mass spectrometry
# [4] = molecular target: Dolichyl-diphosphooligosaccharide--protein glycosyltransferase subunit DAD1 (UniProt P61803); assay: co-fractionation; cross-linking mass spectrometry
# Sequence of Dolichyl-diphosphooligosaccharide--protein glycosyltransferase subunit DAD1 (P61803 whole entry): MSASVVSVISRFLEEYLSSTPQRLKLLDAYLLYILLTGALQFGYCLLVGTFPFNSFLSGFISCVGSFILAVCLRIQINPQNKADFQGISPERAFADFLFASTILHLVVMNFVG
# [5] = molecular target: 26S proteasome non-ATPase regulatory subunit 7 (UniProt P51665); assay: cross-link between two proteins; cross-linking mass spectrometry
# [6] = molecular target: 26S proteasome regulatory subunit 10B (UniProt P62333); assay: as above
# [7] = molecular target: Activity-dependent neuroprotector homeobox protein (UniProt Q9H2P0); assay: as above
# [8] = molecular target: B-cell receptor-associated protein 29 (UniProt Q9UHQ4); assay: as above
# [9] = molecular target: BTB/POZ domain-containing protein 7 (UniProt Q9P203); assay: as above
# [10] = molecular target: Cytochrome b-c1 complex subunit Rieske, mitochondrial (UniProt P47985); assay: as above
# Elongin-A = Elongin-A (UniProt Q14241); assay: as above
# [11] = molecular target: Endoplasmic reticulum chaperone BiP (UniProt P11021); assay: as above
# Histone H2B type 1-M = Histone H2B type 1-M (UniProt Q99879); assay: as above
# Histone deacetylase 1 [12] = molecular target: Histone deacetylase 1 (UniProt Q13547); assay: as above
# Sequence of Histone deacetylase 1 (Q13547 whole entry): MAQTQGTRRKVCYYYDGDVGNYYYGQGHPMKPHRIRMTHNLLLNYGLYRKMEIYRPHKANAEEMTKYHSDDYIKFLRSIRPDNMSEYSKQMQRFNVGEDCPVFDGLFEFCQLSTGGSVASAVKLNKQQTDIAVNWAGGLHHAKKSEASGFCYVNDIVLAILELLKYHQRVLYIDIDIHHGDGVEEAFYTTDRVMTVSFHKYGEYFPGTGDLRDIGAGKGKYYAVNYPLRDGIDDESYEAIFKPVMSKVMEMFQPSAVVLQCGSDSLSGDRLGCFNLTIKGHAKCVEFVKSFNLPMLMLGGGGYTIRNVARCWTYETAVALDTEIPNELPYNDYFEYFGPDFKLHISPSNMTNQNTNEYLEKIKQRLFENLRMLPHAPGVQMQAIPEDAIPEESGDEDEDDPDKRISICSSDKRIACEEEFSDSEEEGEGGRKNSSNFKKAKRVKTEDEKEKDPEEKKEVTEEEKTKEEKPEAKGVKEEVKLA
# [13] = molecular target: Histone-lysine N-methyltransferase 2A (UniProt Q03164); assay: as above
# [14] = molecular target: Histone-lysine N-methyltransferase, H3 lysine-36 specific (UniProt Q96L73); assay: as above
# [15] = molecular target: Keratin, type I cytoskeletal 10 (UniProt P13645); assay: as above
# [16] = molecular target: KxDL motif-containing protein 1 (UniProt Q9BQD3); assay: as above
# Sequence of KxDL motif-containing protein 1 (Q9BQD3 whole entry): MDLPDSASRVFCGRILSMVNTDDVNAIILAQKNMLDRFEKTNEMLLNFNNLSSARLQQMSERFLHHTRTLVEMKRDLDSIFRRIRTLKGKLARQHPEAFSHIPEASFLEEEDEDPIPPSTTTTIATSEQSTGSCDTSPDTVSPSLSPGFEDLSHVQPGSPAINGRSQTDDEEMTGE
# [17] = molecular target: Lymphatic vessel endothelial hyaluronic acid receptor 1 (UniProt Q9Y5Y7); assay: as above
# [18] = molecular target: Melanoma inhibitory activity protein 2 (UniProt Q96PC5); assay: as above
# Sequence of Melanoma inhibitory activity protein 2 (Q96PC5 whole entry): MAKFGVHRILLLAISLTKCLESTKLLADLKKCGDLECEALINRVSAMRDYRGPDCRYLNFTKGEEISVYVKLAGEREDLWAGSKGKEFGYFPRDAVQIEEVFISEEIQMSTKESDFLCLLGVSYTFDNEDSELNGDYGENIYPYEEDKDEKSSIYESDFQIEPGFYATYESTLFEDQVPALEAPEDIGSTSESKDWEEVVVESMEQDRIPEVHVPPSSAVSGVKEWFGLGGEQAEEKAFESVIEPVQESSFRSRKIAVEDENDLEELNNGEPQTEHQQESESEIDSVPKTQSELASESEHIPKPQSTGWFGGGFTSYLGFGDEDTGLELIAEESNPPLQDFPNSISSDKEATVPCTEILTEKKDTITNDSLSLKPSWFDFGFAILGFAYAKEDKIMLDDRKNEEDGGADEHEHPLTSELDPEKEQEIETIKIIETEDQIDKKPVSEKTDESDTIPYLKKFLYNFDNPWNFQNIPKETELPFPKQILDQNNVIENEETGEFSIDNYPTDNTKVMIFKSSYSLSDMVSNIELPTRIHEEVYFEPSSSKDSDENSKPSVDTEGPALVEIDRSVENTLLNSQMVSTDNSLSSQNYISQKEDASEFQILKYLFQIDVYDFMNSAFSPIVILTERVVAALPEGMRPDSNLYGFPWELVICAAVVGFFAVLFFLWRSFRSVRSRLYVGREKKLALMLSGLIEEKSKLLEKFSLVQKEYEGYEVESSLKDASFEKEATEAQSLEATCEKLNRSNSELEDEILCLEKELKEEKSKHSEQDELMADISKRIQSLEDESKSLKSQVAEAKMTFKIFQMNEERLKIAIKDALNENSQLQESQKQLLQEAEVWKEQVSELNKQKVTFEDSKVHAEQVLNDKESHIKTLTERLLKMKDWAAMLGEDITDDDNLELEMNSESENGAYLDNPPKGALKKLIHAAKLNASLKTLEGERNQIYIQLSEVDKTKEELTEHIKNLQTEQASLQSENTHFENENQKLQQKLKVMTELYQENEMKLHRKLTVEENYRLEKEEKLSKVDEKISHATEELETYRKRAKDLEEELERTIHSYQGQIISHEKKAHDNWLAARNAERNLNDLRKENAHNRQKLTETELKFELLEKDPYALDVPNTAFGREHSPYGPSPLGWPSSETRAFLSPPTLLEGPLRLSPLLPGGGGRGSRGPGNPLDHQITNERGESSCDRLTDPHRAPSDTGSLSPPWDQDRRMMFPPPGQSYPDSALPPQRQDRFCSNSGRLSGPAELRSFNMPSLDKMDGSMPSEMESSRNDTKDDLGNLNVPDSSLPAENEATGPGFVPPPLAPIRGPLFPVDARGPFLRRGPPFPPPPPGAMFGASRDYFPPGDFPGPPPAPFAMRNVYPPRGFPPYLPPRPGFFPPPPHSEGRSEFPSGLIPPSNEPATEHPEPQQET
# Zinc finger protein DPF3 = Zinc finger protein DPF3 (UniProt Q92784); assay: as above
# [19] = molecular target: Metastasis-associated protein MTA3 (UniProt Q9BTC8); assay: as above
# [20] = molecular target: Methyl-CpG-binding domain protein 2 (UniProt Q9UBB5); assay: as above
# Sequence of Methyl-CpG-binding domain protein 2 (Q9UBB5 whole entry, the tested form may be a part): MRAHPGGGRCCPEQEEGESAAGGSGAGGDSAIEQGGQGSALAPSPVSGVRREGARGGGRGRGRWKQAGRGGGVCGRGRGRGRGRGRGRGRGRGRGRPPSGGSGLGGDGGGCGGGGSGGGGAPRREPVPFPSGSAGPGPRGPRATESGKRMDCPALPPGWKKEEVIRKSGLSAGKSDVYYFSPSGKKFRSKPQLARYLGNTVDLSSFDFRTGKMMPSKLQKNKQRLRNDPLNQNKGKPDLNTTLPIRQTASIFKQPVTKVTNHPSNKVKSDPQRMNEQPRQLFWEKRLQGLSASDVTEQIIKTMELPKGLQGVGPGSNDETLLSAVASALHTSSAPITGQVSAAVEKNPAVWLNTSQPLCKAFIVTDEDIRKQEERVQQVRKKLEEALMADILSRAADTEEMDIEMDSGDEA
# Protein DOP1B = Protein DOP1B (UniProt Q9Y3R5); assay: as above
# [21] = molecular target: Transcriptional repressor p66-alpha (UniProt Q86YP4); assay: as above
# [22] = molecular target: Transcriptional repressor p66-beta (UniProt Q8WXI9); assay: as above
# Sequence of Transcriptional repressor p66-beta (Q8WXI9 whole entry): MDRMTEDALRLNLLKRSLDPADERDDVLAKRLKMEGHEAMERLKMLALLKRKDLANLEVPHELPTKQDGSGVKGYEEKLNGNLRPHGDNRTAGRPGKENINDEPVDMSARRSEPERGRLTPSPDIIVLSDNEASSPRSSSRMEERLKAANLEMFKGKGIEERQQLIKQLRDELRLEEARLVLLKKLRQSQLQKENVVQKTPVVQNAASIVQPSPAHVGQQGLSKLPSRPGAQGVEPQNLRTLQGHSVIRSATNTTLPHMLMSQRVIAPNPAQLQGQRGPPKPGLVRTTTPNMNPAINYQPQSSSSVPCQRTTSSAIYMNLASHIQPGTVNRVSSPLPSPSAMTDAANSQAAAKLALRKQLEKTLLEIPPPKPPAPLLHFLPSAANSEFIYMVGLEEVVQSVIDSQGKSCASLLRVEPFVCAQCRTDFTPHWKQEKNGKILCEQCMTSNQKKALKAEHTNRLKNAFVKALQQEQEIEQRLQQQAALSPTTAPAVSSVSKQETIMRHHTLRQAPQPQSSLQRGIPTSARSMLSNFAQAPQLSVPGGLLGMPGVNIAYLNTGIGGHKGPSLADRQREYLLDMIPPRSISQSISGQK
# [23] = molecular target: Tyrosine-protein phosphatase non-receptor type 14 (UniProt Q15678); assay: as above
# Histone deacetylase 1 [24] = molecular target: Histone deacetylase 1 (UniProt Q13547); assay: cross-link between two proteins; affinity purification or IP with mass spectrometry; cross-linking mass spectrometry
# [25] = molecular target: Paired amphipathic helix protein Sin3a (UniProt Q96ST3); assay: cross-link between two proteins; cross-linking mass spectrometry
# [26] = molecular target: Pre-mRNA-splicing factor CWC25 homolog (UniProt Q9NXE8); assay: as above
# [27] = molecular target: Guanine nucleotide-binding protein G(i) subunit alpha-3 (UniProt P08754); assay: co-fractionation; co-fractionation; cross-linking mass spectrometry
# [28] = molecular target: Heat shock-related 70 kDa protein 2 (UniProt P54652); assay: as above
# Tubulin alpha-3E chain = Tubulin alpha-3E chain (UniProt Q6PEY2); assay: as above
# AP-2 complex subunit mu = AP-2 complex subunit mu (UniProt Q96CW1); assay: cross-link between two proteins; co-fractionation; cross-linking mass spectrometry
# [29] = molecular target: Proteasome subunit alpha type-5 (UniProt P28066); assay: as above
# [30] = molecular target: Proteasome subunit beta type-4 (UniProt P28070); assay: as above
# [31] = molecular target: Proteasome subunit beta type-7 (UniProt Q99436); assay: as above
# [32] = molecular target: Dolichyl-diphosphooligosaccharide--protein glycosyltransferase 48 kDa subunit (UniProt P39656); assay: cross-link between two proteins; affinity purification or IP with mass spectrometry; cross-linking mass spectrometry
# 14-3-3 protein epsilon = 14-3-3 protein epsilon (UniProt P62258); assay: cross-linking mass spectrometry
# [33] = molecular target: Calcineurin B homologous protein 1 (UniProt Q99653); assay: cross-linking mass spectrometry
# [34] = molecular target: Charged multivesicular body protein 1a (UniProt Q9HD42); assay: cross-linking mass spectrometry
# Sequence of Charged multivesicular body protein 1a (Q9HD42 whole entry): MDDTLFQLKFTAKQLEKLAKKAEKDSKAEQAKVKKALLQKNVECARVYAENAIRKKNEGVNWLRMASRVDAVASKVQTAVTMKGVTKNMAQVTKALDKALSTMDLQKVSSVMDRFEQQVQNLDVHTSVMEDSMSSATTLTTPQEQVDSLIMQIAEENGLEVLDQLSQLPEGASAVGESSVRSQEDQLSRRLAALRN
# [35] = molecular target: Charged multivesicular body protein 3 (UniProt Q9Y3E7); assay: cross-linking mass spectrometry
# Sequence of Charged multivesicular body protein 3 (Q9Y3E7 whole entry): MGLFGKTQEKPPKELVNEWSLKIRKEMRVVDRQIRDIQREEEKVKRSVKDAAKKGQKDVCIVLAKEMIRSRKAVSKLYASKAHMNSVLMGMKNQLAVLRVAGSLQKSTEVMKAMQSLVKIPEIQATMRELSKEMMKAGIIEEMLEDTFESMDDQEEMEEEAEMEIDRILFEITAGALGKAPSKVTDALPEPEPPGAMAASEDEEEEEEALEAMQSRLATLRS
# [36] = molecular target: Charged multivesicular body protein 1b (UniProt Q7LBR1); assay: cross-linking mass spectrometry
# [37] = molecular target: Charged multivesicular body protein 4b (UniProt Q9H444); assay: cross-linking mass spectrometry
# [38] = molecular target: Endoplasmic reticulum resident protein 44 (UniProt Q9BS26); assay: cross-linking mass spectrometry
# Integrin beta-5 = Integrin beta-5 (UniProt P18084); assay: cross-linking mass spectrometry
# Laminin subunit gamma-1 = Laminin subunit gamma-1 (UniProt P11047); assay: cross-linking mass spectrometry
# [39] = molecular target: Splicing factor 3A subunit 1 (UniProt Q15459); assay: cross-linking mass spectrometry
# [40] = molecular target: Splicing factor 3B subunit 2 (UniProt Q13435); assay: cross-linking mass spectrometry
# [41] = molecular target: Splicing factor 3B subunit 5 (UniProt Q9BWJ5); assay: cross-linking mass spectrometry
# Splicing factor 45 = Splicing factor 45 (UniProt Q96I25); assay: cross-linking mass spectrometry
# Syntaxin-8 = Syntaxin-8 (UniProt Q9UNK0); assay: cross-linking mass spectrometry
# [42] = molecular target: U1 small nuclear ribonucleoprotein A (UniProt P09012); assay: cross-linking mass spectrometry
# [43] = molecular target: Vacuolar protein sorting-associated protein 16 homolog (UniProt Q9H269); assay: cross-linking mass spectrometry
# [44] = molecular target: Vacuolar protein sorting-associated protein 45 (UniProt Q9NRW7); assay: cross-linking mass spectrometry
# [45] = molecular target: Vesicle transport through interaction with t-SNAREs homolog 1A (UniProt Q96AJ9); assay: cross-linking mass spectrometry
# Sequence of Vesicle transport through interaction with t-SNAREs homolog 1A (Q96AJ9 whole entry): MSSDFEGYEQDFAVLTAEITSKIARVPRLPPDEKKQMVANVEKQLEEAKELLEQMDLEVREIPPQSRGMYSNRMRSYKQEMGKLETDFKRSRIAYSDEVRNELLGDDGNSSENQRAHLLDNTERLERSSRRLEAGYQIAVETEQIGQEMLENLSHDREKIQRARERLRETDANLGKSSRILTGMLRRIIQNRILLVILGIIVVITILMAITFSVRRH
# [46] = molecular target: Metastasis-associated protein MTA2 (UniProt O94776); assay: cross-link between two proteins; cross-linking mass spectrometry
# [47] = molecular target: Methyl-CpG-binding domain protein 3 (UniProt O95983); assay: as above
# Plexin-A1 = Plexin-A1 (UniProt Q9UIW2); assay: as above
# [48] = molecular target: Polyadenylate-binding protein 3 (UniProt Q9H361); assay: as above
# [49] = molecular target: Probable serine carboxypeptidase CPVL (UniProt Q9H3G5); assay: as above
# [50] = molecular target: Proteasome subunit beta type-3 (UniProt P49720); assay: as above
# [51] = molecular target: Putative elongation factor 1-alpha-like 3 (UniProt Q5VTE0); assay: as above
# [52] = molecular target: Putative heat shock protein HSP 90-alpha A4 (UniProt Q58FG1); assay: as above
# RNA-binding protein Raly = RNA-binding protein Raly (UniProt Q9UKM9); assay: as above
# [53] = molecular target: SIR2 antiphage-like protein 2 (UniProt Q9NWS6); assay: as above
# [54] = molecular target: Serine palmitoyltransferase 2 (UniProt O15270); assay: as above
# [55] = molecular target: Serine/threonine-protein kinase MARK2 (UniProt Q7KZI7); assay: as above
# [56] = molecular target: Splicing factor 3B subunit 2 (UniProt Q13435); assay: as above
# [57] = molecular target: Structural maintenance of chromosomes protein 3 (UniProt Q9UQE7); assay: as above
# [58] = molecular target: Succinate dehydrogenase [ubiquinone] flavoprotein subunit, mitochondrial (UniProt P31040); assay: as above
# THO complex subunit 2 = THO complex subunit 2 (UniProt Q8NI27); assay: as above
# THO complex subunit 3 = THO complex subunit 3 (UniProt Q96J01); assay: as above
# [59] = molecular target: Transforming protein RhoA (UniProt P61586); assay: as above
# [60] = molecular target: V-type proton ATPase subunit D (UniProt Q9Y5K8); assay: as above
# Sequence of Heat shock protein HSP 90-beta, P08238 (P08238 whole entry): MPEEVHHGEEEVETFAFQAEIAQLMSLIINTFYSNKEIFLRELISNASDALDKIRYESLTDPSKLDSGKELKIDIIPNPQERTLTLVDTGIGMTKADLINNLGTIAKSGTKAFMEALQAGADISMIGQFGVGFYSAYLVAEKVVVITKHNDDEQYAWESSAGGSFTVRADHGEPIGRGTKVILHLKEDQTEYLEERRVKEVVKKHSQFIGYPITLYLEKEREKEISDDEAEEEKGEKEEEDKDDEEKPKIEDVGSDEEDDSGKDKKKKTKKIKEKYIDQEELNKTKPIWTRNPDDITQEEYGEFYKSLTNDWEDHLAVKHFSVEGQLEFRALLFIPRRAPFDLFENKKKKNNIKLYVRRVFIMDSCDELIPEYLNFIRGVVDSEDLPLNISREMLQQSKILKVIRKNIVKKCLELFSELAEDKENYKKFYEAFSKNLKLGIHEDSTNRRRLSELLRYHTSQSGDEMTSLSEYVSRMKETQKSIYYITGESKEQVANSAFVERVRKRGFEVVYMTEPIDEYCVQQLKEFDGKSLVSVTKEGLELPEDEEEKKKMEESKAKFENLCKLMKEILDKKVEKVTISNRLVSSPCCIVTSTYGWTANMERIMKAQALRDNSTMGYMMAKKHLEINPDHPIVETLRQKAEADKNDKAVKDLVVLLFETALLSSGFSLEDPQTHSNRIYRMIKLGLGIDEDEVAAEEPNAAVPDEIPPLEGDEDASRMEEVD
# Sequence of AP-1 complex subunit mu-1 (Q9BXS5 whole entry, one chain of several): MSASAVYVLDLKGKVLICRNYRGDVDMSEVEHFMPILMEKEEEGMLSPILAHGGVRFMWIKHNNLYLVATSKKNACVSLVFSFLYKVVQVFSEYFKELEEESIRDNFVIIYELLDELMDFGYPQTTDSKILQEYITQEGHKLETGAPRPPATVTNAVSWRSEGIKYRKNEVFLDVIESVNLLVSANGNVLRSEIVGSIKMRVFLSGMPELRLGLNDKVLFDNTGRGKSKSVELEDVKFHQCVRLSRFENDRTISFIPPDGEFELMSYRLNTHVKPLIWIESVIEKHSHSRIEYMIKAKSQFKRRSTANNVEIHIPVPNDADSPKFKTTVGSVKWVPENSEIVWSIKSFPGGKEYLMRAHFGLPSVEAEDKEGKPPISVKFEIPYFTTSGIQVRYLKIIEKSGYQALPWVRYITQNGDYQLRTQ
substance,measurement,setting,value
"AP-1 complex subunit gamma-1, O43747",listed as a hit,[1],yes
same,listed as a hit,[2],yes
"Heat shock protein HSP 90-beta, P08238",listed as a hit,[3],yes
same,listed as a hit,Histone deacetylase 2,yes
same,listed as a hit,Peregrin,yes
"AP-1 complex subunit sigma-1A, P61966",listed as a hit,[2],yes
"Cytoplasmic FMR1-interacting protein 1, Q7L576",listed as a hit,Abl interactor 1,yes
"Dolichyl-diphosphooligosaccharide--protein glycosyltransferase subunit 1, P04843",listed as a hit,[4],yes
"Dolichyl-diphosphooligosaccharide--protein glycosyltransferase subunit 2, P04844",listed as a hit,[4],yes
"26S proteasome non-ATPase regulatory subunit 12, O00232",listed as a hit,[5],yes
"Proteasome subunit alpha type-3, P25788",listed as a hit,[6],yes
"ATP-dependent chromatin remodeler CHD4, Q14839",listed as a hit,[7],yes
"Leucine-rich repeat-containing protein 59, Q96AG4",listed as a hit,[8],yes
"Secretory carrier-associated membrane protein 3, O14828",listed as a hit,[9],yes
"Putative cytochrome b-c1 complex subunit Rieske-like protein 1, P0C7P4",listed as a hit,[10],yes
"ATP synthase peripheral stalk subunit OSCP, mitochondrial, P48047",listed as a hit,Elongin-A,yes
"DNA/RNA-binding protein KIN17, O60870",listed as a hit,[11],yes
"ADP/ATP translocase 3, P12236",listed as a hit,Histone H2B type 1-M,yes
"Collagen alpha-5(IV) chain, P29400",listed as a hit,Histone deacetylase 1 [12],yes
"Prohibitin 1, P35232",listed as a hit,[13],yes
"Protein-L-isoaspartate(D-aspartate) O-methyltransferase, P22061",listed as a hit,[14],yes
"Keratin, type II cytoskeletal 1, P04264",listed as a hit,[15],yes
"Biogenesis of lysosome-related organelles complex 1 subunit 1, P78537",listed as a hit,[16],yes
"B-cell receptor-associated protein 31, P51572",listed as a hit,[17],yes
"Syntaxin-7, O15400",listed as a hit,[18],yes
same,listed as a hit,Zinc finger protein DPF3,yes
"Metastasis-associated protein MTA1, Q13330",listed as a hit,[19],yes
same,listed as a hit,[20],yes
same,listed as a hit,Protein DOP1B,yes
same,listed as a hit,[21],yes
same,listed as a hit,[22],yes
same,listed as a hit,[23],yes
same,listed as a hit,Histone deacetylase 1 [24],yes
"Histone-binding protein RBBP7, Q16576",listed as a hit,[25],yes
"Transcriptional repressor p66-beta, Q8WXI9",listed as a hit,[26],yes
"Guanine nucleotide-binding protein G(i) subunit alpha-2, P04899",listed as a hit,[27],yes
"Heat shock 70 kDa protein 6, P17066",listed as a hit,[28],yes
"Tubulin beta-4B chain, P68371",listed as a hit,Tubulin alpha-3E chain,yes
"AP-2 complex subunit alpha-1, O95782",listed as a hit,AP-2 complex subunit mu,yes
"Proteasome subunit alpha type-7, O14818",listed as a hit,[29],yes
"Proteasome subunit beta type-1, P20618",listed as a hit,[30],yes
"Proteasome subunit beta type-3, P49720",listed as a hit,[31],yes
"Proteasome subunit alpha type-6, P60900",listed as a hit,[31],yes
"Calnexin, P27824",listed as a hit,[32],yes
"Paired amphipathic helix protein Sin3b, O75182",listed as a hit,Histone deacetylase 1 [24],yes
"14-3-3 protein gamma, P61981",listed as a hit,14-3-3 protein epsilon,yes
"Glycerol-3-phosphate acyltransferase 4, Q86UL3",listed as a hit,[33],yes
"Charged multivesicular body protein 1b, Q7LBR1",listed as a hit,[34],yes
same,listed as a hit,[35],yes
"Charged multivesicular body protein 2a, O43633",listed as a hit,[34],yes
same,listed as a hit,[36],yes
same,listed as a hit,[35],yes
same,listed as a hit,[18],yes
"Programmed cell death 6-interacting protein, Q8WUM4",listed as a hit,[37],yes
"Peroxiredoxin-4, Q13162",listed as a hit,[38],yes
"Integrin alpha-V, P06756",listed as a hit,Integrin beta-5,yes
"Laminin subunit beta-1, P07942",listed as a hit,Laminin subunit gamma-1,yes
"Splicing factor 3A subunit 2, Q15428",listed as a hit,[39],yes
"U2 small nuclear ribonucleoprotein A', P09661",listed as a hit,[40],yes
"Splicing factor 3B subunit 3, Q15393",listed as a hit,[41],yes
"U2 snRNP-associated SURP motif-containing protein, O15042",listed as a hit,Splicing factor 45,yes
"Vesicle transport through interaction with t-SNAREs homolog 1B, Q9UEU0",listed as a hit,Syntaxin-8,yes
"U2 small nuclear ribonucleoprotein B'', P08579",listed as a hit,[42],yes
"Vacuolar protein sorting-associated protein 33A, Q96AX1",listed as a hit,[43],yes
"Syntaxin-16, O14662",listed as a hit,[44],yes
same,listed as a hit,[45],yes
"Alpha-soluble NSF attachment protein, P54920",listed as a hit,[45],yes
"U3 small nucleolar RNA-interacting protein 2, O43818",listed as a hit,[46],yes
"Metastasis-associated protein MTA2, O94776",listed as a hit,[20],yes
same,listed as a hit,[47],yes
"Coiled-coil domain-containing protein 7, Q96M83",listed as a hit,Plexin-A1,yes
"Polyadenylate-binding protein 4, Q13310",listed as a hit,[48],yes
"Protein ZBED11, P0CF97",listed as a hit,[49],yes
"Proteasome subunit beta type-5, P28074",listed as a hit,[50],yes
"Elongation factor 1-beta, P24534",listed as a hit,[51],yes
"Putative heat shock protein HSP 90-beta 2, Q58FF8",listed as a hit,[52],yes
"RNA-binding Raly-like protein, Q86SE5",listed as a hit,RNA-binding protein Raly,yes
"Protein disulfide-isomerase, P07237",listed as a hit,[53],yes
"Serine palmitoyltransferase 1, O15269",listed as a hit,[54],yes
"MAP/microtubule affinity-regulating kinase 3, P27448",listed as a hit,[55],yes
"Microtubule-associated protein 1B, P46821",listed as a hit,[56],yes
"Titin, Q8WZ42",listed as a hit,[57],yes
"Homeobox protein Hox-B3, P14651",listed as a hit,[58],yes
"Flotillin-2, Q14254",listed as a hit,THO complex subunit 2,yes
"THO complex subunit 5, Q13769",listed as a hit,THO complex subunit 3,yes
"Interferon-inducible double-stranded RNA-dependent protein kinase activator A, O75569",listed as a hit,[22],yes
"Rho-related GTP-binding protein RhoC, P08134",listed as a hit,[59],yes
"Frizzled-9, O00144",listed as a hit,[60],yes
